Results on 40 molecules are retold here after PubChem BioAssay (EPA / NIEHS).

Records with an inconclusive call do not appear. Activity calls are given as the source filed them. How the source made its calls: active means hit-call score of the fitted dose curve at least 0.9, where 1 is the maximum; inconclusive means response in the unintended direction; inactive means score below 0.9.

Retinoic acid receptor RXR-alpha (Homo sapiens), sequence (P19793 whole entry, looked up): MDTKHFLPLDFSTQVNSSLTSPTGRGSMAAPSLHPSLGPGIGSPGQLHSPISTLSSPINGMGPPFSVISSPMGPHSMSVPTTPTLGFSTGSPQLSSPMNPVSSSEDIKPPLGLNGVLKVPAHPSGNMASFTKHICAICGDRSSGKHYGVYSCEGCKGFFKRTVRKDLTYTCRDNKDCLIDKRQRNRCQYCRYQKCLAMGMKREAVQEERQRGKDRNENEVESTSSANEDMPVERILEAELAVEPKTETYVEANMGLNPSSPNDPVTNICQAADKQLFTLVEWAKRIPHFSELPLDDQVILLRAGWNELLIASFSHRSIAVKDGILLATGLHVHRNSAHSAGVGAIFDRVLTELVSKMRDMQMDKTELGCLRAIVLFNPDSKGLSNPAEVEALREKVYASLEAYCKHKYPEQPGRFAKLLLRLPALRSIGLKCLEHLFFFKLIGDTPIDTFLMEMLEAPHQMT

The assay concerns the target Retinoic acid receptor RXR-alpha (Homo sapiens) (UniProt P19793). In words: ATG_RXRa_TRANS: Attagene TRANS-FACTORIAL HepG2 Assay for human Retinoid X Receptor alpha (RXRa) (AID 2283012). How it is done: ATG_TRANS is a cell-based, multiplexed-readout assay that uses HepG2, a human liver cell line, with measurements taken at 24 hours after chemical dosing in a 24-well plate.ATG_RXRa_TRANS is one of 30 assay component(s) measured or calculated from the ATG_TRANS assay. It is designed to make measurements of mRNA induction, a form of inducible reporter, as detected with fluorescence intensity signals by Reverse transcription polymerase chain reaction (RT-PCR) and Capillary electrophoresis technology.Data from the assay component ATG_RXRa_TRANS was analyzed into 1 assay endpoint. This assay endpoint, ATG_RXRa_TRANS, was analyzed in the positive analysis fitting direction relative to DMSO as the negative control and baseline of activity. Using a type of inducible reporter, measures of mRNA for gain-of-signal activity can be used to understand the reporter gene at the transcription factor-level as they relate to the gene RXRA. Furthermore, this assay endpoint can be referred to as a primary readout, because this assay has produced multiple assay endpoints where this one serves a reporter gene function. To generalize the intended target to other relatable targets, this assay endpoint is annotated to the nuclear receptor intended target family, where the subfamily is non-steroidal.
Human liver HepG2 cells are transiently transfected with multiple reporter transcription units (MRTUs) in 6-well plates using FuGene 6 reagent (Roche; 3 ml FuGene/1 mg DNA). The MRTU constructs are regulated by a cis-regulating element (promoter). […] A major difference between the CIS and TRANS system is that in CIS activities of endogenous TFs are measured, whereas the TRANS assay evaluates changes in activities of exogenous, chimeric NR-Gal4 proteins. […] At the end of 24 hour incubation, total RNA was isolated using TriZol reagent (Invitrogen). The isolated RNA is then reverse-transcribed using oligo(dT) primer and Mo-MLV reverse transcriptase (Invitrogen) with DNAse I (Ambion) treatment for 30 min. The one-tenth of the produced cDNA was amplified by PCR using Taq DNA polymerase (Invitrogen) and two reporter sequence-specific primers. The PCR products were fluorescently labeled by primer extension with 6-arboxyfluorescein (6-FAM) 5'-labeled reporter sequence-specific primer (2 min at 95 C, 20 s at 68 C and 10 min at 72 C) and these products were digested with 5U of HpaI (New England Biolabs) for 2h at 37 C. The fragments were purified using Qiaquick PCR columns (Qiagen), analyzed on an ABI 3130xL genetic analyzer (Applied Biosystems) with peak positions identified by using a set of X-rhodamine (ROX)-labeled MapMarker1000 molecular weight standards (BioVentures). The raw capillary electrophoresis data was processed using Attagraph software (Attagene).
Turning to `COc1cc(Cl)c(OC)cc1N`, the call was inactive.

In the case of `CCCCCCCCCC(C)C=O` (stereo not given), the result was inactive.

As to `Cc1ccc(S(=O)(=O)Oc2ccc(N=Nc3ccc(-c4ccc(N=Nc5c(O)ccc6cc(S(=O)(=O)O)cc(S(=O)(=O)O)c56)c(C)c4)cc3C)cc2)cc1`, the outcome was inactive.

In the case of `COc1cc(C(C)C)ccc1C`, the call was inactive.

Turning to `C=CCOC(=O)CCCCCC`, the molecule was called inactive.

On to `CCCCC(CC)COC(=O)c1ccc(O)cc1` (stereo not given), for which the call was inactive.

Regarding `Cc1ccc(OC(=O)c2ccccc2O)cc1`, the call was inactive.

For the molecule `CC1C2CC(CC2C2CCCC(O)C2)C1(C)C` (stereo not given), the outcome was inactive.

Take `ON=C1CCCCC1`: the result was inactive.

With `O=C1OC[C@H](Cc2cccc(O)c2)[C@H]1Cc1cccc(O)c1`, the outcome was inactive.

`C1CCOC1`: the molecule was called inactive.

Turning to `Cc1c(C2(c3cc(Br)c(O)c(Br)c3C)OS(=O)(=O)c3ccccc32)cc(Br)c(O)c1Br`, the call was inactive.

Regarding `CCCCC(CC)(CO)CO`, the call was inactive.

For `CC[N+](C)(CC)CC`, the outcome was inactive.

In the case of `Clc1cc(Cl)c(-c2c(Cl)c(Cl)cc(Cl)c2Cl)cc1Cl`, the molecule was classed as inactive.

Take `CC(O)C1CCCCC1` (stereo not given): the molecule was classed as inactive.

Take `OCCc1ccccc1`: the molecule was called inactive.

Take `CCCCOCC`: the result was inactive.

`CCOC(=O)CC(C)O` (stereo not given): the molecule was called inactive.

`OCc1cccc(Oc2ccccc2)c1`: the molecule was classed as inactive.

Consider `CC1CCC(C(C)C)C(O)C1` (stereo not given), for which the call was inactive.

For the molecule `FC(F)(F)COCC(F)(F)F`, the molecule was classed as inactive.

On to `c1ccc(Oc2ccccc2)cc1`, for which the result was inactive.

On to `CC/C=C\CC/C=C/CO`, for which the outcome was inactive.

For `CCCCCCC(C)Nc1ccc(Nc2ccccc2)cc1` (stereo not given), the concentration at half-maximal activity (AC50) is 34.4 µM (active).

As to `CCCCCCCCCCCCN1CCCCCC1=O`, the call was inactive.

For `COc1cc([C@@H]2c3cc4c(cc3[C@@H](O[C@@H]3O[C@@H]5CO[C@@H](C)O[C@H]5[C@H](O)[C@H]3O)[C@H]3COC(=O)[C@H]23)OCO4)cc(OC)c1O`, the call was inactive.

With `CC1=C(Br)C(=O)C(Br)=C/C1=C(/c1ccccc1S(=O)(=O)O)c1cc(Br)c(O)c(Br)c1C`, the molecule was called inactive.

As to `C[Si](C)(C)O[Si](C)(C)C`, the molecule was classed as inactive.

`OCC(O)c1ccccc1` (stereo not given): the result was inactive.

For the molecule `CCCCSCCCC`, the outcome was inactive.

Turning to `CC(C)(C)OC(=O)c1ccc(O)cc1`, the call was inactive.

On to `CCCCCCCCN1CCCC1=O`, for which the outcome was inactive.

As to `C[C@H](CCC(=O)NCC(=O)O)[C@H]1CC[C@H]2[C@@H]3[C@H](O)C[C@@H]4C[C@H](O)CC[C@]4(C)[C@H]3C[C@H](O)[C@]12C`, the result was inactive.

As to `CC(C)(CO)[C@@H](O)C(=O)NCCC(=O)O`, the result was inactive.

Turning to `CC(C)OCCO`, the result was inactive.

As to `OCCOCCN1CCN(C2=Nc3ccccc3Sc3ccccc32)CC1`, the molecule was classed as inactive.

As for `CCOC(=O)CCc1ccccc1`, the call was inactive.

As to `CC(=O)C1(C)CC2=C(CCCC2(C)C)CC1C` (stereo not given), the molecule was called inactive.

Regarding `CCCCCC(C)=O`, the molecule was classed as inactive.

One may read the AC50 as the midpoint of the concentration-response curve, whichever way the signal moves.
